Reference: PubChem BioAssay (NCI)
About 79,000 compounds went through this panel and 15% of them were active in at least one assay; those are over-represented in the sample as a whole. Cut-off read from the data, not from the text of the source: active = growth inhibition above about 70%; inactive = the rest.

Tests used:
[1] = NCI Yeast Anticancer Drug Screen. Data for the rad50 strain (AID 155);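 note: 0% = growth of vehicle-only cultures of the same strain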; details: S. cerevisiae rad50 strain growth inhibition; at 50.0 µM; active compounds read high
Summary of the method: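 Growth of the mutant yeast was measured after compound exposure and referenced to vehicle-treated cultures.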

[2] = NCI Yeast Anticancer Drug Screen. Data for the mec2-1 strain (AID 157); details: S. cerevisiae mec2-1 strain, at 50.0 µM, active compounds read high
Summary of the method: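 Each compound was tested on mec2-1 yeast, a strain altered in DNA damage repair or cell cycle control. Growth inhibition is reported relative to vehicle.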

[3] = NCI Yeast Anticancer Drug Screen. Data for the sgs1 mgt1 strain (AID 161);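 note: 0% = growth of cultures given vehicle only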; details: S. cerevisiae sgs1 mgt1 strain, at 50.0 µM, active compounds read high
Summary of the method: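 Mutant yeast exposed to compound; growth scored against vehicle-only wells.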

[4] = NCI Yeast Anticancer Drug Screen. Data for the cln2 rad14 strain (AID 165);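 note: 0% = growth equal to vehicle treated cultures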; details: S. cerevisiae cln2 rad14 strain, at 50.0 µM, active compounds read high
Summary of the method: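 Test compounds were added to cln2 rad14 yeast cultures; inhibition of growth was then determined by comparison with vehicle treatment.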

[5] = NCI Yeast Anticancer Drug Screen. Data for the bub3 strain (AID 167); details: S. cerevisiae bub3 mutant strain, at 50.0 µM, active compounds read high
Summary of the method: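 Whole-cell yeast assay. The mutant strain was incubated with compounds, and growth inhibition was determined by comparison with vehicle-treated cells.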

[6] = NCI Yeast Anticancer Drug Screen. Data for the mlh1 rad18 strain (AID 175); details: S. cerevisiae mlh1 rad18 strain growth inhibition; at 50.0 µM; active compounds read high
Summary of the method: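 Inhibition values reflect reduced growth of mutant yeast versus vehicle-treated controls following compound exposure; the mutations affect DNA damage repair.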

Measured: growth inhibition

CC(N)C(C)Cc1ccccc1 (stereo unspecified)
inactive: [1] -20.2% | [2] -21.4% | [3] -19.7% | [4] 65.7% | [5] -31.9% | [6] -14.6%

CN(C)C(=O)c1cc2ccccc2[nH]1
inactive: [1] 28.9% | [2] 16.4% | [3] 6.7% | [4] 12.8% | [5] 3.75% | [6] 20.2%

C(CC1CCNCC1)CC1CCNCC1
inactive: [1] -39.7% | [2] -19.1% | [3] -20.3% | [4] -23.8% | [5] 12.2% | [6] -64.7%

ON=C1CCN(c2ccccc2)CC1
inactive: [1] 10.3% | [2] -30.5% | [3] -10.4% | [4] -44.1% | [5] 1.6% | [6] -18.4%

CCOC(=O)Cn1ccc[n+]1CC(=O)c1ccccc1
inactive: [1] -14.9% | [2] 7.9% | [3] 17.4% | [4] -16.2% | [5] -15.4% | [6] -3.1%

Cc1cc(C(N)=O)c(C(N)=O)c(=O)[nH]1
inactive: [1] -13.1% | [2] 2% | [3] 0% | [4] -7.5% | [5] -14.2% | [6] 15.8%

C=CCc1cc(C(C)=O)ccc1O
inactive: [1] 2.75% | [2] -14.5% | [3] -9.75% | [4] -19.2% | [5] -8.95% | [6] -11.7%

CCN(c1ccc(Br)cc1)c1ccc(Br)cc1
inactive: [1] -14.2% | [2] -20.1% | [3] -23.2% | [4] -7.75% | [5] 3.75% | [6] 7.55%

c1ccc(N(c2ccccc2)C(c2ccccc2)(c2ccccc2)c2ccccc2)cc1
inactive: [1] 12.6% | [2] -2.65% | [3] 1.1% | [4] -36.3% | [5] -0.85% | [6] 7.85%

CC(=O)OCC1OC2OC(C)(C)OC2C1NC(=O)C(F)(F)F (stereo unspecified)
inactive: [1] 16.5% | [2] -2.5% | [3] -8.15% | [4] 10.3% | [5] -5.6% | [6] 9.25%

CCC(C(N)=O)C(N)=O
inactive: [1] -20.1% | [2] -27.9% | [3] -34.5% | [4] 15.8% | [5] -1.3% | [6] -6.1%

c1ccc(-c2ccccc2-c2ccccc2-c2ccccc2)cc1
inactive: [1] -58.8% | [2] -5.6% | [3] -5.9% | [4] -39.5% | [5] 21.5% | [6] -12.3%

CCCCCCCCCCCCCCNC(=O)CCl
inactive: [1] 14.8% | [2] -17.5% | [3] -5.8% | [4] -8.5% | [5] -9.25% | [6] -16.2%

CCN(Cc1cccc(S(=O)(=O)O)c1)c1ccc(C(=C2C=CC(=[N+](CC)Cc3cccc(S(=O)(=O)O)c3)C=C2)c2ccc(O)cc2S(=O)(=O)O)cc1
inactive: [1] -115% | [2] -127% | [3] -71.2% | [4] -110% | [5] -136% | [6] -137%

C/C(CC(=O)N1CCCCC1)=N\NC(N)=S
inactive: [1] -6.95% | [2] -9.45% | [3] -18.9% | [4] -10.5% | [5] 2.2% | [6] -18.2%

COC(=O)CCc1ccc(CCC(=O)OC)cc1
inactive: [1] -14.8% | [2] -37.1% | [3] -1.5% | [4] 4.2% | [5] -11.2% | [6] 9.7%

Clc1ccc(CSc2cnnc(SCc3ccc(Cl)cc3Cl)c2SCc2ccc(Cl)cc2Cl)c(Cl)c1
inactive: [1] 5.9% | [2] 5.9% | [3] 8.05% | [4] 2.25% | [5] -5.15% | [6] -6.6%

OCc1ccccc1C1CSCSC1
inactive: [1] -7.2% | [2] -29.1% | [3] -37.5% | [4] -30.9% | [5] -21.4% | [6] -12.2%

O=[N+]([O-])c1ccc(N/N=C\C2CC=C3c4ccccc4CCC3C2/C=N\Nc2ccc([N+](=O)[O-])cc2[N+](=O)[O-])c([N+](=O)[O-])c1 (stereo unspecified)
inactive: [1] 0.75% | [2] 3.1% | [3] -15.1% | [4] -9.7% | [5] -3.3% | [6] -5.85%

COC1OC(COS(C)(=O)=O)C(OS(C)(=O)=O)C(OC(=O)c2ccccc2)C1OS(C)(=O)=O (stereo unspecified)
inactive: [1] -6.25% | [2] 8% | [3] -9.6% | [4] 1.15% | [5] -0.85% | [6] 20.6%

CC12CCC(O)CC1=CCC1C2CCC2(C)C(C(O)CC(O)(C(F)(F)F)C(F)(F)F)CCC12 (stereo unspecified)
inactive: [1] 30.1% | [2] 48% | [3] 47.9% | [4] 3.95% | [5] 25.9% | [6] 40.5%

CC(=O)c1ccc(N2C(=O)C/C(=C/c3ccccc3O)C2=O)cc1
inactive: [1] 16.1% | [2] 0.05% | [3] 9.3% | [4] -20.9% | [5] 5.2% | [6] 16.6%

CCC1CC2CCC(c3cc4c(cc3OC)N(C)C3C(O)(C(=O)OC)C(OC(C)=O)C5(CC)C=CCN6CCC43C65)c3[nH]c4ccccc4c3CCN(C1)C2 (stereo unspecified)
inactive: [1] 2.65% | [2] 6.65% | [3] 12.4% | [4] -1% | [5] -3.35% | [6] 18.9%

COC(=O)C1CC(OC(C)=O)C2OC(C)(C)OC2C1OC(C)=O (stereo unspecified)
inactive: [1] 7.5% | [2] 1.55% | [3] -3.15% | [4] 0.55% | [5] 8.55% | [6] -3%

COC1=C(OCc2ccccc2)C(=O)OC1C(O)CO (stereo unspecified)
inactive: [1] -3.1% | [2] 11.4% | [3] 0.5% | [4] -1.3% | [5] -7.55% | [6] -12%

O=C(CC(O)(C(F)(F)F)C(F)(F)F)c1cccc(S(=O)(=O)N2CCOCC2)c1
inactive: [1] 7.05% | [2] 5.9% | [3] 8.5% | [4] 8.05% | [5] 0.6% | [6] 22.8%

CCC(S)(C(N)=O)c1ccccc1 (stereo unspecified)
inactive: [1] 3% | [2] -10.4% | [3] -7.55% | [4] -26.8% | [5] -4.8% | [6] -18.2%

Cc1ccc(N=C2SC(c3ccc(C)cc3)(c3ccc(C)cc3)c3ccccc32)cc1
inactive: [1] -35% | [2] 11.2% | [3] -3.9% | [4] -4.75% | [5] -7.15% | [6] -16.1%

N#Cc1c(-c2ccccc2)cn2c1[nH]c(=O)c1ccccc12
inactive: [1] 4% | [2] -6.65% | [3] 11.2% | [4] 5.45% | [5] -17.9% | [6] 1.05%

CCCCC(CC)C(=S)N1CCOCC1 (stereo unspecified)
inactive: [1] 0.95% | [2] -30.4% | [3] -18.8% | [4] 7.25% | [5] -4.65% | [6] -9.25%

COc1ccc(/C=C/C(=O)c2cc(C(=O)O)c(OC)cc2OC)cc1OC
inactive: [1] 4% | [2] -6.45% | [3] 22.4% | [4] 14.2% | [5] 17.9% | [6] -20.8%

COc1ccc2c(c1)CC/C(=C\c1ccccn1)C2=O
inactive: [1] 41.5% | [2] 33.5% | [3] 16.8% | [4] 24.4% | [5] 19.5% | [6] 14.4%

COc1ccc(NS(=O)c2ccc(Cl)cc2)cc1 (stereo unspecified)
inactive: [1] 13% | [2] 12.8% | [3] 28.3% | [4] 8.65% | [5] 11.4% | [6] 13.9%

NC(=O)c1ccccc1OC(=O)Nc1ccccc1
inactive: [1] 16.6% | [2] 7.5% | [3] 5.1% | [4] 17.2% | [5] 22.1% | [6] 10.8%

CCCCCCCCO[Si](OCCCCCCCC)(OCCCCCCCC)OCCCCCCCC
inactive: [1] -24.6% | [2] -26.3% | [3] -16.8% | [4] 6.9% | [5] -15.2% | [6] -20.9%

CCN1C(=O)CS/C1=N/NC(=O)C(O)(c1ccccc1)C1C=CC=CC1 (stereo unspecified)
inactive: [1] -9.6% | [2] -21.1% | [3] 2.6% | [4] 10.3% | [5] 0.25% | [6] 4.75%

COC1OC(CO)C(O)C1O (stereo unspecified)
inactive: [1] -25% | [2] -18.8% | [3] 2.55% | [4] -44.4% | [5] -4.85% | [6] -9.25%

c1ccc2c(c1)nnn2CN1CCOCC1
inactive: [1] -6.3% | [2] 17.1% | [3] -26.6% | [4] -22.9% | [5] 3.15% | [6] 5.7%

O=[N+]([O-])c1cccc(N=Cc2ccc(Cl)cc2)c1
inactive: [1] -29.9% | [2] -17.8% | [3] -62.5% | [4] -0.7% | [5] -0.05% | [6] -11.1%

CS(=O)(=O)N/N=C1/C=C2C/C(=N\NS(C)(=O)=O)C=C2C1
inactive: [1] 27.6% | [2] -0.7% | [3] 47.5% | [4] 30.2% | [5] -1.2% | [6] 43.7%

COc1ccc(C(=O)c2ccc(OC)cc2OC)cc1
inactive: [1] -4.15% | [2] 1.7% | [3] 21.4% | [4] -23.1% | [5] 3.05% | [6] 1.3%
